Measurements reported in PubChem BioAssay (NCI).
The panel holds about 79,000 compounds, 15% with a hit somewhere; the sample as a whole holds those more often. Rule as the data show it: active = growth inhibition above about 70%; inactive = the rest.

What was measured:
[1] = NCI Yeast Anticancer Drug Screen. Data for the rad50 strain (AID 155);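 also: 0% = growth of vehicle-only cultures of the same strain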; details: S. cerevisiae rad50 strain growth inhibition; at 50.0 µM; hits give high values
In short: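 Inhibition values express reduced yeast growth in compound-treated cultures relative to vehicle-treated controls.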

[2] = NCI Yeast Anticancer Drug Screen. Data for the mec2-1 strain (AID 157); details: S. cerevisiae mec2-1 strain, at 50.0 µM, hits give high values
In short: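 Using mec2-1 yeast: add compound, measure growth, express inhibition versus vehicle-treated cultures.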

[3] = NCI Yeast Anticancer Drug Screen. Data for the sgs1 mgt1 strain (AID 161);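 also: 0% = growth of cultures given vehicle only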; details: S. cerevisiae sgs1 mgt1 strain, at 50.0 µM, hits give high values
In short: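 Percent growth inhibition was derived by comparing compound-exposed mutant yeast with vehicle-exposed cultures. The strain carries alterations in DNA damage repair.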

[4] = NCI Yeast Anticancer Drug Screen. Data for the cln2 rad14 strain (AID 165);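 also: 0% = growth equal to vehicle treated cultures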; details: S. cerevisiae cln2 rad14 strain, at 50.0 µM, hits give high values
In short: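 Yeast strain cln2 rad14, bearing defects in cell cycle control and DNA repair, serves as the test system; values reflect growth inhibition compared with vehicle.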

[5] = NCI Yeast Anticancer Drug Screen. Data for the bub3 strain (AID 167); details: S. cerevisiae bub3 mutant strain, at 50.0 µM, hits give high values
In short: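 Steps: expose the mutant yeast strain to compound; grow alongside vehicle-treated cultures; measure growth; express inhibition against the vehicle cultures.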

[6] = NCI Yeast Anticancer Drug Screen. Data for the mlh1 rad18 strain (AID 175); details: S. cerevisiae mlh1 rad18 strain growth inhibition; at 50.0 µM; hits give high values
In short: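 Steps: expose repair-defective yeast to compound; measure growth; express inhibition against vehicle-treated controls.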

Measured: growth inhibition

CCCCCC(=O)OCCC1CCCCC1
inactive: [1] 25.6% | [2] 9.3% | [3] 18.7% | [4] -6.7% | [5] 11.6% | [6] 31.2%

Nc1ncc([N+](=O)[O-])cn1
inactive: [1] 1.9% | [2] -4.7% | [3] -29% | [4] -13.8% | [5] 5.6% | [6] -9.45%

CCN(CC)CCN1CNC(=S)NC1
inactive: [1] 0.1% | [2] -20.6% | [3] 11.2% | [4] -1.8% | [5] -1.2% | [6] -7.15%

O=C1C=C(c2ccccc2)C(O)(c2ccccc2)C1 (stereo not given)
inactive: [1] 15.1% | [2] 6.85% | [3] 6.75% | [4] 5.1% | [5] 11.4% | [6] 6.15%

CC(=O)C1C(=O)C(=O)N(c2ccc(Cl)c(Cl)c2)C1=O (stereo not given)
inactive: [1] -22.1% | [2] -21% | [3] -2.35% | [4] -14.4% | [5] -9.5% | [6] -24.9%

OCCc1ccc(Cl)cc1
inactive: [1] 10.8% | [2] 8.15% | [3] 9.7% | [4] 15.3% | [5] -1.3% | [6] 7.9%

COc1ccc(Br)c(C=O)c1
inactive: [1] -10.1% | [2] -8.9% | [3] -5.65% | [4] 1.95% | [5] -7.45% | [6] -2.25%

CC1(c2ccccc2)CO1 (stereo not given)
inactive: [1] -2.8% | [2] -21.4% | [3] -7.85% | [4] -11.1% | [5] -14.9% | [6] 4.3%

C1Cc2onc(-c3noc4c3CCC4)c2C1
inactive: [1] -11.2% | [2] -16.8% | [3] -15.2% | [4] 22.6% | [5] -14.2% | [6] -14.6%

CC(C)c1ncc([N+](=O)[O-])n1C
inactive: [1] -13.2% | [2] 2.9% | [3] -16.6% | [4] -30.1% | [5] 6.15% | [6] 8.75%

O=C(NCc1ccccc1)/C(=C/c1ccccc1)NC(=O)c1ccccc1
inactive: [1] -33.1% | [2] -31.4% | [3] -33.9% | [4] -7.2% | [5] -12.3% | [6] -42.5%

O=C(Nc1ccc([N+](=O)[O-])cc1)C(=O)Nc1ccc([N+](=O)[O-])cc1
inactive: [1] -8.7% | [2] -24.2% | [3] 11.6% | [4] -7.55% | [5] 3.1% | [6] 5.3%

C1=NCCc2ccccc21
inactive: [1] 0.55% | [2] 3% | [3] -8.25% | [4] -19.9% | [5] 2.05% | [6] 15.2%

CC1CCC(C(C)(C)[N+](C)(C)C)CC1 (stereo not given)
inactive: [1] 40.2% | [2] 17.6% | [3] 23.9% | [4] 10.6% | [5] 47.2% | [6] 36.4%

Cc1cc(CO)c(O)c(CO)c1
inactive: [1] 8.15% | [2] -10.4% | [3] 0.1% | [4] -5.05% | [5] -10.5% | [6] 0.85%

O=S(=O)(O)c1ccc(O)c(C2CCCCC2)c1
inactive: [1] -7.1% | [2] -8.4% | [3] -21.1% | [4] -23.2% | [5] -12.2% | [6] 31.4%

COc1cc(C(=O)NC(=S)NCc2ccncc2)cc(OC)c1OC
inactive: [1] 9.6% | [2] 4.75% | [3] -4.65% | [4] -11.2% | [5] 34.2% | [6] 19.7%

O=C(NC1CCCCC1)c1ccc(Cl)cc1
inactive: [1] 4.55% | [2] -6.7% | [3] -20.1% | [4] 12.7% | [5] -17.6% | [6] -1.85%

O=C(CC(CC(=O)c1ccccc1)c1ccccn1)c1ccccc1
inactive: [1] -16.6% | [2] -20.2% | [3] -28.1% | [4] -33% | [5] 4.65% | [6] -42.1%

S=C=Nc1ccc2ccccc2c1
inactive: [1] 15.3% | [2] -12.4% | [3] -5.9% | [4] 10.6% | [5] 2.35% | [6] 21.1%

CC(CO)(CO)C(=O)O
inactive: [1] 4.35% | [2] -31.4% | [3] -11.6% | [4] 21.3% | [5] -14% | [6] 10.1%

CC(=O)NC(CCC(=O)c1ccccc1)C(=O)O (stereo not given)
inactive: [1] 18.1% | [2] -4.95% | [3] 17.3% | [4] 5.05% | [5] 0% | [6] 16%

CCOC(=O)c1ccc(Nc2sc(C(=O)c3ccc(Br)cc3)c(N)c2C#N)cc1
inactive: [1] -9.4% | [2] -23.6% | [3] 12.6% | [4] 20.3% | [5] -3.6% | [6] -2.05%

N#Cc1ccc2nc[nH]c2c1
inactive: [1] 18.7% | [2] -6.75% | [3] -13% | [4] 19.4% | [5] -15.4% | [6] 17.9%

CC(=O)Nc1ccc(/C=C2\SC(=S)N(/C=C(\C(C)=O)C(N)=O)C2=O)cc1
inactive: [1] -52% | [2] -7.4% | [3] -37.6% | [4] -0.8% | [5] -5% | [6] -11.2%

O=C(O)c1cc(I)ccc1O
inactive: [1] -6.65% | [2] -0.3% | [3] -1.25% | [4] -33.8% | [5] -12.7% | [6] 26.9%

COc1ccc(C(=O)C(=O)c2ccccc2)cc1
inactive: [1] 26.6% | [2] 34.1% | [3] 31.9% | [4] 1.85% | [5] 11.1% | [6] 33.5%

Cn1c(=O)c2[nH]c(CC(=O)O)nc2n(C)c1=O
inactive: [1] 29.5% | [2] 11% | [3] 33.8% | [4] 22.8% | [5] 0.85% | [6] 24.1%

Cc1cc(=O)n(Nc2ccccc2)c(O)c1C#N
inactive: [1] 3.45% | [2] -19% | [3] 0.3% | [4] 2.65% | [5] 5.6% | [6] 3.15%

Cc1ccc(O)c(N)c1
inactive: [1] 2.1% | [2] -12.5% | [3] -20.3% | [4] 2.35% | [5] -9.6% | [6] 0.95%

Cc1cc(Cl)cc(Cc2cc(Cl)cc(C)c2O)c1O
inactive: [1] 50.1% | [2] 24.1% | [3] 55% | [4] 29% | [5] 22.1% | [6] 20.6%

C=CCC(OC(C)=O)c1ccc(C(C)C)cc1 (stereo not given)
inactive: [1] 4% | [2] 0.9% | [3] -23.4% | [4] -55.1% | [5] -0.5% | [6] 5.45%

CCOC(=O)C(=O)CC(=O)c1ccccc1
inactive: [1] 8.65% | [2] 8.05% | [3] -5.75% | [4] -26.4% | [5] 8.55% | [6] 11.7%

CC(c1ccccc1)N1C(=O)CSC1=S (stereo not given)
inactive: [1] 37.1% | [2] 30.5% | [3] 22.8% | [4] 35.8% | [5] 53.6% | [6] 52.1%

NC(=O)c1cc2c3ccccc3ccn2c1-c1ccccc1
inactive: [1] 35.8% | [2] 27.2% | [3] 46.7% | [4] 62.6% | [5] 64% | [6] 60%

Cc1ccc(NCN2C(=O)c3ccccc3C2=O)c(C)n1
inactive: [1] 4.7% | [2] -28.4% | [3] 8.05% | [4] 11.3% | [5] 7% | [6] -0.65%

COC1OC(COC(C)=O)C(OC(C)=O)C(OC(C)=O)C1OC(C)=O (stereo not given)
inactive: [1] 10.7% | [2] 3.05% | [3] 47.2% | [4] -28.6% | [5] 2.05% | [6] 13.2%

O=S(Cc1ccccc1)/C(=C/NC(=S)Nc1cc(Cl)ccc1Cl)c1ccccc1 (stereo not given)
inactive: [1] 3.6% | [2] 7.05% | [3] 14.4% | [4] 5.6% | [5] 5.35% | [6] 7.1%

CC(=O)OC(C)c1cccc(C#N)c1 (stereo not given)
inactive: [1] 7.15% | [2] -25.4% | [3] 6.2% | [4] -8.9% | [5] -2.95% | [6] 22%

O=C(CCl)Oc1ccc([N+](=O)[O-])cc1
inactive: [1] 20.8% | [2] 21.9% | [3] 23.8% | [4] 11.7% | [5] 19.8% | [6] 26.6%
